# Laboratory results reported in ChEMBL document CHEMBL1961873, “Compounds: GSK PKIS; Assays: Nanosyn kinase panel” (2012).
# Legend:
# [1] = biological target: Sphingosine kinase 1 (Homo sapiens) (UniProt Q9NYA1); settings: at 1 µM;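 note: mean SPHK1 inhibition value reported from the GSK PKIS kinase panel screen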
# [2] = biological target: T1, Sphingosine kinase 2 (Homo sapiens) (UniProt Q9NRA0); settings: at 0.1 µM
# T1 sequence (whole entry): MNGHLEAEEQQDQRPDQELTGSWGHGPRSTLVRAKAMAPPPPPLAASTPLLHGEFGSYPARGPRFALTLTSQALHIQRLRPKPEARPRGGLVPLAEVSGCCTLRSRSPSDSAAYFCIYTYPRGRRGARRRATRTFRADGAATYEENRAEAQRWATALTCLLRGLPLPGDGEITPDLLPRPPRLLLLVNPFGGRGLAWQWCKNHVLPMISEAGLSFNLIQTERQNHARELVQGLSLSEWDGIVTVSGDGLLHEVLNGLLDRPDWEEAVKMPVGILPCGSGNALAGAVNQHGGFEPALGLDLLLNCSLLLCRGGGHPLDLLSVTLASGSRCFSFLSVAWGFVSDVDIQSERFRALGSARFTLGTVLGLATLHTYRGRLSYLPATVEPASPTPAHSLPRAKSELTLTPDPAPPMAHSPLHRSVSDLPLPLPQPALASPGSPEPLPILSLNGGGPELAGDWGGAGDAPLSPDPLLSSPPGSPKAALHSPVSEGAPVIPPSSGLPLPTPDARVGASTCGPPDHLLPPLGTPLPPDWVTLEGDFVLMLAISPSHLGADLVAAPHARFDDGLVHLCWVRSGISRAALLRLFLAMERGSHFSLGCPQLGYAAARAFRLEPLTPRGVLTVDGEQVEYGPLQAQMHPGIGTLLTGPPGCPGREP
# [3] = biological target: T1, Sphingosine kinase 2 (Homo sapiens); settings: at 1 µM
# [4] = biological target: Casein kinase II subunit alpha (Homo sapiens) (UniProt P68400); settings: at 0.1 µM
# [5] = biological target: Casein kinase II subunit alpha (Homo sapiens) (UniProt P68400); settings: at 1 µM
# [6] = biological target: T2, Inhibitor of nuclear factor kappa-B kinase subunit alpha (Homo sapiens) (UniProt O15111); settings: at 0.1 µM
# T2 sequence (whole entry): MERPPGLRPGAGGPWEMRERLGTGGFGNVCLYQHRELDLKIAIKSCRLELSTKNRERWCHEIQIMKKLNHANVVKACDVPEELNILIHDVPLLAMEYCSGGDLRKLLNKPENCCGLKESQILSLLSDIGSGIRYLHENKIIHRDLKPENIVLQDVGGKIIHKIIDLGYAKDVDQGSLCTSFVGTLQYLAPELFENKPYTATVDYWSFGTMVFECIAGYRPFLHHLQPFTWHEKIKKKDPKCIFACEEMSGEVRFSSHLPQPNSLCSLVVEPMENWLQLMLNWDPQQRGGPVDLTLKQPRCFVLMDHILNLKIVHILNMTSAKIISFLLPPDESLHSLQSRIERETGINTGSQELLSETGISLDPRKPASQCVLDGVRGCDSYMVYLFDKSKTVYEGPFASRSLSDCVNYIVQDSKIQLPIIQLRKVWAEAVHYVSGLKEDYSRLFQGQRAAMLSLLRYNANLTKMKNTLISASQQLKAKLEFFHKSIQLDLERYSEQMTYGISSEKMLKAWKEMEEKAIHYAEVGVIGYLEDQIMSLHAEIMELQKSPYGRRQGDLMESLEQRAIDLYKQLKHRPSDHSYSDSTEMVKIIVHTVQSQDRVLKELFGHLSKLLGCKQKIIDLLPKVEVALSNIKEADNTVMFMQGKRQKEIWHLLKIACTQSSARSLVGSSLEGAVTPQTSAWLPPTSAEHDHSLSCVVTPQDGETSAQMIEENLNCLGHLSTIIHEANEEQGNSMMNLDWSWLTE
# [7] = biological target: T2, Inhibitor of nuclear factor kappa-B kinase subunit alpha (Homo sapiens); settings: at 1 µM
# [8] = biological target: T3, Inhibitor of nuclear factor kappa-B kinase subunit beta (Homo sapiens) (UniProt O14920); settings: at 0.1 µM
# T3 sequence (whole entry): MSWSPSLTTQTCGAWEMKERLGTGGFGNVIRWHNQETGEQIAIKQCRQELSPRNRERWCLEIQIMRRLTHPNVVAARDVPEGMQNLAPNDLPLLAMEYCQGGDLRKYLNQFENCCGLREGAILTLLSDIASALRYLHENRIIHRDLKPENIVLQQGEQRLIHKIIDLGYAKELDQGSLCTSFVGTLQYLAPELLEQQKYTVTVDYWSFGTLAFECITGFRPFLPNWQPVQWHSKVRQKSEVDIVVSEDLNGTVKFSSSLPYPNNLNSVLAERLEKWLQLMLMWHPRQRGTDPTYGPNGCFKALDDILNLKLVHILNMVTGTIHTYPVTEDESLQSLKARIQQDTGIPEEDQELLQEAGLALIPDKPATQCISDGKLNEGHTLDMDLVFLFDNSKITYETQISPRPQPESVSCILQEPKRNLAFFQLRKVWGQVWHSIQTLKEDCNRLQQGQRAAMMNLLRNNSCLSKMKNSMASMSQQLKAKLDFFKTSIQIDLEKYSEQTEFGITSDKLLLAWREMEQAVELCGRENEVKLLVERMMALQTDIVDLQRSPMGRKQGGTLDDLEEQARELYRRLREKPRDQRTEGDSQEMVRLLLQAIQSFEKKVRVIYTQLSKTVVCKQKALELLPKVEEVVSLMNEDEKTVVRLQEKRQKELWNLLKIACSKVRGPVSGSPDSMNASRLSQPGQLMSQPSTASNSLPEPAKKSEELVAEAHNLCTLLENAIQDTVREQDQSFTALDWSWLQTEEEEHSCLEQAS
# [9] = biological target: T3, Inhibitor of nuclear factor kappa-B kinase subunit beta (Homo sapiens); settings: at 1 µM
# [10] = biological target: T4, Inhibitor of nuclear factor kappa-B kinase subunit epsilon (Homo sapiens) (UniProt Q14164); settings: at 0.1 µM
# T4 sequence (whole entry): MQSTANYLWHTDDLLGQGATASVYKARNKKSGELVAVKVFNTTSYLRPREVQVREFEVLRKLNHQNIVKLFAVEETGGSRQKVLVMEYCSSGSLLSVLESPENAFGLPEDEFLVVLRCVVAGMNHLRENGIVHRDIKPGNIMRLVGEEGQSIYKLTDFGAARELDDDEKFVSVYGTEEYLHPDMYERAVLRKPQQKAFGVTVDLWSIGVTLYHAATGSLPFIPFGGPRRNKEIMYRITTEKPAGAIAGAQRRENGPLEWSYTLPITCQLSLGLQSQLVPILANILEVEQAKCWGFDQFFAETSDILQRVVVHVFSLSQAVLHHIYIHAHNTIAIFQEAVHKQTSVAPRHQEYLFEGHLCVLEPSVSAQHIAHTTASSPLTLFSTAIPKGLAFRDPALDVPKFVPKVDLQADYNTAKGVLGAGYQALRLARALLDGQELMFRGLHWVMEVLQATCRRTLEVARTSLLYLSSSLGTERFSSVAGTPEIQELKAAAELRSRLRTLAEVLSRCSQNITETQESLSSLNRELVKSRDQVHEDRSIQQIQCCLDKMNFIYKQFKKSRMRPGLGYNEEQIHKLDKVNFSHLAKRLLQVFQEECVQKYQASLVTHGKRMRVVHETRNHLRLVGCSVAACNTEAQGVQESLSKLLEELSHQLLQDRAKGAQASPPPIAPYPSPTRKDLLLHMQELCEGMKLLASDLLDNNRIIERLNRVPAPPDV
# [11] = biological target: T4, Inhibitor of nuclear factor kappa-B kinase subunit epsilon (Homo sapiens); settings: at 1 µM
# [12] = biological target: T5, Serine/threonine-protein kinase Nek1 (Homo sapiens) (UniProt Q96PY6); settings: at 0.1 µM
# T5 sequence (whole entry): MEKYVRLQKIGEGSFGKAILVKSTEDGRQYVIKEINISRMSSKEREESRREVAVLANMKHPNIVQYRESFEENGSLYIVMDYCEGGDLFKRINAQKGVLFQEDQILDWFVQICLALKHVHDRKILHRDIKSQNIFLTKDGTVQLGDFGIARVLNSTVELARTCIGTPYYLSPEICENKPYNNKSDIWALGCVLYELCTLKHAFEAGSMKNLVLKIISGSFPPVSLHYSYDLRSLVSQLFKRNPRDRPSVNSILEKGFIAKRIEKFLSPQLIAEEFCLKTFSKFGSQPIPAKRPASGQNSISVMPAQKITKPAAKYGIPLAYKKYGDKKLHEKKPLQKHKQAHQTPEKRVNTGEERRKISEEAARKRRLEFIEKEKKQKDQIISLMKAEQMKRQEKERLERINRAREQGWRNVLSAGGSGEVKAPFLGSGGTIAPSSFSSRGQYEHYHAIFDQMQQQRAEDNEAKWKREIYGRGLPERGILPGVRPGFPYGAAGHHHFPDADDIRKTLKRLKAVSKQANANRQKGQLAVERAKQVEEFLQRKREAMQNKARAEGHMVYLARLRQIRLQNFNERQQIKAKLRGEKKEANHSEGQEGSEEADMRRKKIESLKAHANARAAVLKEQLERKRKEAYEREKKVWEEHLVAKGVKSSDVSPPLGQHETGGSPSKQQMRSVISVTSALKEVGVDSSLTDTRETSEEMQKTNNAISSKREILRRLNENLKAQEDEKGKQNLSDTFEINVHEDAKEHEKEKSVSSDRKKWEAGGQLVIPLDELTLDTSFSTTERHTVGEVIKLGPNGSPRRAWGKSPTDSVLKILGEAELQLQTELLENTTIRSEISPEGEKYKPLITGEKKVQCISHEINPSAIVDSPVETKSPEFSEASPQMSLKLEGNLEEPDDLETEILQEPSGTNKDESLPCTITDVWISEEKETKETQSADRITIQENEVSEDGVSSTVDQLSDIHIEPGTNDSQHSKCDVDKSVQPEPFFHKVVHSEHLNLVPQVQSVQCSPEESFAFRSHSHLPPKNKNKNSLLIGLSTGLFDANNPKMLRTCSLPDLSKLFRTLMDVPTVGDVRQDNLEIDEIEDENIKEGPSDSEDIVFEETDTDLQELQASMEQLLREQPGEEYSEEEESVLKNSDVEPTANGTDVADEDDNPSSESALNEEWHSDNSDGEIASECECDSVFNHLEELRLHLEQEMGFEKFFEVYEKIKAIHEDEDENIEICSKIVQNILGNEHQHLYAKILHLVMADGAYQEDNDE
# [13] = biological target: T5, Serine/threonine-protein kinase Nek1 (Homo sapiens); settings: at 1 µM
# [14] = biological target: T6, Serine/threonine-protein kinase Nek2 (Homo sapiens) (UniProt P51955); settings: at 0.1 µM
# T6 sequence (whole entry): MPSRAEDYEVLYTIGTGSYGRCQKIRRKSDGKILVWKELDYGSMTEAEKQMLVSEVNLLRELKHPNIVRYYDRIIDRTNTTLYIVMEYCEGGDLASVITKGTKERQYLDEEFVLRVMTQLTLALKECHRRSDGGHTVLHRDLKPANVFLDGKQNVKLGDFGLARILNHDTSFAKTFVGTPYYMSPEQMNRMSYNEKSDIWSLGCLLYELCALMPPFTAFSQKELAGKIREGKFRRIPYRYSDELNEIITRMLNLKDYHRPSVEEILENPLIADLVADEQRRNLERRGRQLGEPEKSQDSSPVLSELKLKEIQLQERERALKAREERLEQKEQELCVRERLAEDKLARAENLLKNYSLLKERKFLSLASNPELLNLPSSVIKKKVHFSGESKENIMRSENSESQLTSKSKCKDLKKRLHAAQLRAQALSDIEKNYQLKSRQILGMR
# [15] = biological target: T6, Serine/threonine-protein kinase Nek2 (Homo sapiens); settings: at 1 µM
# [16] = biological target: Serine/threonine-protein kinase Nek6 (Homo sapiens) (UniProt Q9HC98); settings: at 0.1 µM
# [17] = biological target: Serine/threonine-protein kinase Nek6 (Homo sapiens) (UniProt Q9HC98); settings: at 1 µM
# [18] = biological target: Serine/threonine-protein kinase Nek7 (Homo sapiens) (UniProt Q8TDX7); settings: at 0.1 µM
# [19] = biological target: Serine/threonine-protein kinase Nek7 (Homo sapiens) (UniProt Q8TDX7); settings: at 1 µM
# [20] = biological target: T7, Serine/threonine-protein kinase Nek9 (Homo sapiens) (UniProt Q8TD19); settings: at 0.1 µM;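 note: reported value is the mean percent inhibition of NEK9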
# T7 sequence (whole entry): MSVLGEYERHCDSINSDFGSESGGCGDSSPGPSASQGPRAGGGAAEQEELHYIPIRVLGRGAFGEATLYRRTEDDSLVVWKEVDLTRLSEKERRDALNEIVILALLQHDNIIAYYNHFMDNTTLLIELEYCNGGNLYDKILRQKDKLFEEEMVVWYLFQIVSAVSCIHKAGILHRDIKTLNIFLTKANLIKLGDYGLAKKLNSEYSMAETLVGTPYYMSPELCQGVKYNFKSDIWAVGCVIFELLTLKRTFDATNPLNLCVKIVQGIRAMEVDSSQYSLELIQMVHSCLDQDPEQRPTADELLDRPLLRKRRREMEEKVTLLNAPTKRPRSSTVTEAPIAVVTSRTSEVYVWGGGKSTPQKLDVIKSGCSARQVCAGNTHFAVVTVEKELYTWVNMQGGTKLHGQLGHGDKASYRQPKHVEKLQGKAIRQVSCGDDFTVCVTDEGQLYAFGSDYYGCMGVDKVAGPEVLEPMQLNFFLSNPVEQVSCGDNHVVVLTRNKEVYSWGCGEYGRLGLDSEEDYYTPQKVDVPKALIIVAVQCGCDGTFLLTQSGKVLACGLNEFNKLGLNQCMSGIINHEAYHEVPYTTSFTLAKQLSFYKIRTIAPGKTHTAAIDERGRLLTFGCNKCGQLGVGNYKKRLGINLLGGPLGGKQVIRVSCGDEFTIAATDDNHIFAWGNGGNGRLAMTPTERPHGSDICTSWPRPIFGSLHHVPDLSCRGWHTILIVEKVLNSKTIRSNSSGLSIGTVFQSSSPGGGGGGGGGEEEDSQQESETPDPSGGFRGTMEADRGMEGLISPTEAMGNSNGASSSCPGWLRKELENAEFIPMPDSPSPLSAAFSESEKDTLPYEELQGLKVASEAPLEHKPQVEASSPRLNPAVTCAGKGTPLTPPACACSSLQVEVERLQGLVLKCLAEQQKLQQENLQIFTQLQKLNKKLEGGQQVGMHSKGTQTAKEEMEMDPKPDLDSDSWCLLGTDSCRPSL
# Chain of Serine/threonine-protein kinase Nek6 (Homo sapiens) (Q9HC98 whole entry): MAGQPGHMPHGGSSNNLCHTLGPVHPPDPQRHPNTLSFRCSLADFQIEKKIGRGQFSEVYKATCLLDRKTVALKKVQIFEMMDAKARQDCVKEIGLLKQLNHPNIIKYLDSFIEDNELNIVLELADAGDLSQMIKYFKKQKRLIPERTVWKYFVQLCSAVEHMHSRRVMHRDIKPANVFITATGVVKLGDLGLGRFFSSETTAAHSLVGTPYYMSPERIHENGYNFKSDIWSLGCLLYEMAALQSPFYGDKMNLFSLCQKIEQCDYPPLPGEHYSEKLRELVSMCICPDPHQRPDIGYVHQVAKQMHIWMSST
# Chain of Casein kinase II subunit alpha (Homo sapiens) (P68400 whole entry, looked up): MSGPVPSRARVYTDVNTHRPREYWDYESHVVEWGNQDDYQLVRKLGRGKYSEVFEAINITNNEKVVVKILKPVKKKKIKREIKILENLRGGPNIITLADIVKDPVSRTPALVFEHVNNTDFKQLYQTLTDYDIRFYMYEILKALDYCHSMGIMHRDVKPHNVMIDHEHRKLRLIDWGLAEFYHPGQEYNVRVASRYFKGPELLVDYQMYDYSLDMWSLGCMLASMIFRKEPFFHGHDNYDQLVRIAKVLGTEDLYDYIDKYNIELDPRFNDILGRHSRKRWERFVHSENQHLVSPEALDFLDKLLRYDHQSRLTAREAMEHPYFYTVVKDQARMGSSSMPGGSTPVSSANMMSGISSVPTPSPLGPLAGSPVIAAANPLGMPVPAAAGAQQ
# Chain of Serine/threonine-protein kinase Nek7 (Homo sapiens) (Q8TDX7 whole entry, looked up): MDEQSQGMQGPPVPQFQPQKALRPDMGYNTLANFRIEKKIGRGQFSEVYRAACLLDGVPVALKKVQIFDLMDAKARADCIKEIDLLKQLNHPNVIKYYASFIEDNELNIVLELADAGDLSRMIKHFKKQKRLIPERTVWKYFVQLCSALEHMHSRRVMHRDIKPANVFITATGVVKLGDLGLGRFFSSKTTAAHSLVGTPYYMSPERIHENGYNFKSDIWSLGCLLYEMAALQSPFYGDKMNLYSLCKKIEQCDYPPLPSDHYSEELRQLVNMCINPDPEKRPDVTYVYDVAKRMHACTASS
# Chain of Sphingosine kinase 1 (Homo sapiens) (Q9NYA1 whole entry): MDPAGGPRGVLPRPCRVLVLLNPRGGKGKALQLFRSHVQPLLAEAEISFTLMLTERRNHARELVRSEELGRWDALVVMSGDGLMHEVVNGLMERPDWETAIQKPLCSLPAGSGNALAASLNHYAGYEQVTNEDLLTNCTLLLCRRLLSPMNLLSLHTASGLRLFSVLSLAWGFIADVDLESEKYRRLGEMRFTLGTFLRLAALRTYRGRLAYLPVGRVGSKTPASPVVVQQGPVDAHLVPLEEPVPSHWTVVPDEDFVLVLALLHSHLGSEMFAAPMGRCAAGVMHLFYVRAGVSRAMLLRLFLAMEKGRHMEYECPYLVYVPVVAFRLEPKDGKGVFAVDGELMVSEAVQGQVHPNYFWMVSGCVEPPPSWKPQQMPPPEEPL
Structure (SMILES),inhibition [1] [%],inhibition [2] [%],inhibition [3] [%],inhibition [4] [%],inhibition [5] [%],inhibition [6] [%],inhibition [7] [%],inhibition [8] [%],inhibition [9] [%],inhibition [10] [%],inhibition [11] [%],inhibition [12] [%],inhibition [13] [%],inhibition [14] [%],inhibition [15] [%],inhibition [16] [%],inhibition [17] [%],inhibition [18] [%],inhibition [19] [%],inhibition [20] [%]
COc1cc(N2CCN(C(C)C)CC2)ccc1Nc1nc(Nc2cccc(F)c2C(=O)O)c2cc[nH]c2n1,-1.68,-0.64,-0.33,6.3,22.4,4.18,3.93,6.66,8.91,5.22,7.25,2.08,5.01,5.22,3.86,2.61,5.14,3.58,3.43,9.89
COC(=O)Nc1nc2cc(Oc3ccc(NC(=O)Nc4ccccc4)cc3)ccc2[nH]1,3.1,-0.28,0.5,1.57,7.67,10.9,8.6,4.21,5.49,5.85,5.8,1.46,1.92,3.05,1.76,3.54,0.95,2.02,1.72,4.39
